High-throughput results: PubChem BioAssay, National Center for Advancing Translational Sciences (NCATS)
HepG2 tox-1: qHTS for Inhibitors of TGF-b: Cytotox Counterscreen. HepG2 CAGA-GFP viability, ATP luminescence, 18 h. Potency, µM (highest dose often 46.1 µM), for the others: at the top dose activity change, negative = cytotoxicity, hits mostly cytotoxic. 410,000 compounds, 0.76% hits
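HepG2 CAGA-GFP cells (1000/well, DMEM with 1% FBS) received compound, then TGF-beta at 500 pg/mL final, and were incubated 18 hours at 37 degrees C. Viability was read by CellTiter-Glo luminescence. Media-only wells were set as complete cell-killing and DMSO as no toxicity.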
Apoferritin bind: qHTS Assay for Identification of Novel General Anesthetics | Ferritin light chain (Equus caballus), P02791 | apoferritin/1-aminoanthracene competitive binding, fluorescence | AID 485281, 2010 | Potency, µM (titrated, usually from 77.5 µM), for the others: top-dose activity change, negative = displacement, most hits filed as inhibitors | 350,000 compounds, 0.074% hits; further: on the % scale 0 is the no-effect control and ±100 the full control effect; nearly all actives have a fitted effect of over 20% in size
Target sequence (P02791 2-175 limits assumed): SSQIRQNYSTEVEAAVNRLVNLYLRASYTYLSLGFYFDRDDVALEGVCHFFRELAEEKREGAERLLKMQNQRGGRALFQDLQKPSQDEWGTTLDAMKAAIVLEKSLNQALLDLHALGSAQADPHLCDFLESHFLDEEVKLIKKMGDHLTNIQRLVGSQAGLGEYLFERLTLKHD
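Horse-spleen apoferritin (10 uM) was mixed with 50% saturated 1-aminoanthracene in PBS, exposed to compounds for 10 min at room temperature, and read for fluorescence (ex 380 nm, em 535 nm). Competitive displacement was fitted with a four-parameter Hill equation.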
S2 tox: Viability Counterscreen for Primary qHTS for Inhibitors of ATXN expression | 400,000 compounds, 0.49% hits | Potency, µM (top dose mostly 56.7 µM), usual class: cytotoxic | S2 cells (HEK-293 line with an ATXN2-luciferase reporter) viability, CellTiter-Fluor protease fluorescence, 24 h | AID 651635, 2014; further: nearly all actives have a fitted effect of over 40% in size
TGFb inhibitor: qHTS for Inhibitors of TGF-b | HepG2 CAGA-GFP TGF-b/SMAD3 reporter, GFP fluorescence, 18 h; TGF-beta stimulated, 500 pg/mL final | Potency, µM (series often up to 46.1 µM), for inactives: at the top dose activity, negative = inhibition, most hits filed as inhibitors | 410,000 compounds, 1.2% hits; further: on the % scale 0 is the no-effect control and ±100 the full control effect; nearly all actives have a fitted effect of over 65% in size
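First, reporter cells (HEPG2 CAGA-GFP) rested 2 h at 37 degrees C. Next, compounds were pinned in and TGF-beta added to 500 pg/mL final. After 18 h, GFP was imaged per cell and summed per well.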
ATXN2 expr inh: Primary qHTS for Inhibitors of ATXN expression; HEK-293 ATXN2-luciferase reporter, luminescence, 24 h; Potency, µM (top dose mostly 57 µM), inactives show at the highest dose activity change, negative = inhibition, hits mostly inhibitors; 360,000 compounds, 0.72% hits; AID 1745845, 2022; further: on the % scale 0 is the no-effect control and ±100 the full control effect; nearly all actives have a fitted effect of over 55% in size
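ATXN2-luciferase reporter cells (luciferase flanked by upstream and downstream ATXN2 gene portions) were treated 24 h at 37 °C with compounds at up to 57 uM. SteadyGlo luminescence gave expression; GF-AFC fluorescence gave viability.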
TGFb confirm: qHTS for Inhibitors of TGF-b: Confirmation of Cherry Picks. 1,600 compounds, 63% hits. shares compounds with TGFb inhibitor. HepG2 CAGA-GFP TGF-b reporter, GFP fluorescence, 18 h; cells stimulated with TGF-beta, 500 pg/mL. AID 720534, 2013. Potency, µM (top dose mostly 46.1 µM), for the others: at the highest dose activity, negative = inhibition, most hits filed as inhibitors; further: on the % scale 0 is the no-effect control and ±100 the full control effect; nearly all actives have a fitted effect of over 65% in size
HepG2 tox-2: qHTS for Inhibitors of TGF-b: Cytotox Counterscreen for Cherry Picks. shares compounds with TGFb inhibitor. Potency, µM (highest dose often 46.1 µM), inactives show at the top dose activity, negative = cytotoxicity, actives largely listed as inhibitors. 1,600 compounds, 27% hits. HepG2 CAGA-GFP viability, ATP luminescence, 18 h; cells stimulated with TGF-beta, 500 pg/mL. AID 720535, 2013; further: on the % scale 0 is the no-effect control and ±100 the full control effect; nearly all actives have a fitted effect of over 70% in size
TGFb CCL64 inh: qHTS for Inhibitors of TGF-b: CCL64 Cells Orthogonal Assay for Cherry Picks. shares compounds with TGFb inhibitor. CCL64 CAGA-GFP reporter, TGF-b stimulated, GFP fluorescence, 18 h. Potency, µM (highest dose often 46.1 µM), for inactives: at the top dose activity, negative = inhibition, most hits filed as inhibitors. 1,600 compounds, 41% hits; further: nearly all actives have a fitted effect of over 65% in size
COP TGFb inh: qHTS for Inhibitors of TGF-b: Hit Validation in HepG2 Cells using COP promoter; shares compounds with TGFb inhibitor; HepG2 COP-GFP TGF-b reporter, GFP fluorescence, 18 h; cells stimulated by added recombinant TGF-beta; Potency, µM (top dose mostly 46.1 µM), inactives show at the highest dose activity, negative = inhibition, most hits filed as inhibitors; 1,600 compounds, 3% hits; further: nearly all actives have a fitted effect of over 70% in size
Numbers without * were called inactive; i = inactive; ? = inconclusive; · = no result given; [ ] = remark or other dose. An excerpt weighted towards active compounds, which were near 2.4% of everything screened. The call rests on the fitted dose curve; in most records, active means well fitted curve in the direction sought with a large enough effect; inconclusive means small, poorly fitted or top-dose-only effect, or another doubt; inactive means no such curve, though single readings can be large; an effect the other way counts as inactive or inconclusive. Potency means the concentration at half of the fitted maximal effect.

SMILES	HepG2 tox-1	Apoferritin bind	S2 tox	TGFb inhibitor	ATXN2 expr inh	TGFb confirm	HepG2 tox-2	TGFb CCL64 inh	COP TGFb inh
CCN(CC)C(=O)[C@H]1C[C@H](CC(=O)NCc2cccc(C(F)(F)F)c2)C(=O)N2CCc3c([nH]c4ccc(Cl)cc34)[C@]12C	12.6µM*	·	?	10µM*	?	?	?	25.9µM*	45.0%
O=C(NC(=S)Nc1ccc(Br)c(Cl)c1)C1CC1	-34.9%	?	i	1.58µM*	12.0%	0.82µM*	2.06µM*	?	35.4%
Cc1ccccc1OCCNC(=O)c1ccccc1Sc1ccccc1C#N	-26.1%	-2.0%	i	10µM*	-0.5%	-25.2%	-6.3%	-16.5%	-1.5%
C[C@@H]1COC(=O)[C@H](NC(=O)OCC2c3ccccc3-c3ccccc32)C/C=C\C[C@@H](CC(=O)N[C@@H](CO)Cc2ccccc2)C(=O)N1	5.8%	·	?	-22.8%	6.1%	·	·	·	·
O=C(/C=C/c1ccc(/C=C/C(=O)Nc2ccc(C3=NCCN3)cc2)cc1)Nc1ccc(C2=NCCN2)cc1	·	43.8%	·	·	·	·	·	·	·
CN(C)c1nc2cc3c(cc2cc1CN(CC1CCCO1)C(=O)/C=C/c1cccs1)OCO3 (stereo not given)	·	·	i	·	·	·	·	·	·
Cc1nnc(N/N=C/c2ccc(-c3ccccc3F)o2)n1N	-96.1%	-23.7%	i	?	-2.1%	·	·	·	·
O=C(Nc1nnc(SCc2ccc(F)cc2)s1)c1ccccn1	-32.3%	?	?	1.58µM*	?	?	?	18.4µM*	54.7%
Cc1ccc(S(=O)(=O)N2CCN(C(=O)c3ccccc3Cc3ccccc3)CC2)c(C)c1	-13.2%	60.9%	i	11.2µM*	-31.3%	16.4µM*	?	?	15.8%
O=C(CN1C(=O)C2CCCCC2C1=O)OCn1nnc2ccccc2c1=O (stereo not given)	-2.2%	-16.4%	i	-13.0%	1.8%[11.3 µM]	·	·	·	·
CC(C)C[C@@H](CN1CCCC1CN1C(=S)NC[C@@H]1Cc1ccc(O)cc1)N1C[C@H](Cc2ccccc2)N(CCc2ccccc2)C1=S (stereo not given in full)	-59.6%	·	i	?	-19.7%	?	-19.6%	?	26.7%
CC(OC(=O)C1CC2CCCC(C1)C2=O)C(=O)Nc1cccc([N+](=O)[O-])c1 (stereo not given)	-4.4%	·	i	-0.8%	·	·	·	·	·
CC1C2(C)OCC(C#N)(C(=N)O2)C1(C#N)C#N (stereo not given)	·	79.3%	·	·	·	·	·	·	·
O=C(Nc1ccccc1C(=O)O)/C(=C/c1ccc([N+](=O)[O-])cc1)NC(=O)c1ccc(Br)o1	14.3%	?	i	18.6%	-22.0%	·	·	·	·
COc1ccccc1Cc1c(-c2ccco2)nc2c(C)cc(Br)cn12	-86.9%	·	?	8.91µM*	8.91µM*	7.31µM*	9.2µM*	4.61µM*	?
CCN(CC)S(=O)(=O)c1ccc(=O)n(CC(=O)N2CCCc3cc(C)ccc32)c1	-6.8%	·	i	-17.9%	-18.7%	·	·	·	·
N#CCCN(Cc1ccccc1)C(C(=O)NC1CCCCC1)C1CC1 (stereo not given)	-3.0%	·	i	-19.4%	3.7%	·	·	·	·
COc1cc(/C=C/c2ccnc3ccccc23)cc(OC)c1OC	-29.9%	·	·	-4.3%	·	·	·	·	·
CC[n+]1ccc(/C=C2\Sc3ccccc3N2CCCS(=O)(=O)[O-])c2ccccc21	6.4%	-4.9%	i	?	-8.6%	·	·	·	·
FC(F)(F)c1ccccc1Cc1c(-c2ccccc2)nc2ccc(Cl)cn12	-23.3%	·	i	15.8µM*	39.8%	?	-15.5%	-0.6%	7.3%
CCN(CC)C(=O)[C@H]1CC(CC(=O)NCc2cccc(C(F)(F)F)c2)C(=O)N2CCc3c([nH]c4ccccc34)[C@]12C (stereo not given in full)	-7.0%	·	·	12.6µM*	?	20.6µM*	?	14.6µM*	35.1%
Cc1cc(C)c(Cn2c3ccccc3c3cnn(CC(=O)N4CCCCC4)c(=O)c32)c(C)c1	9.4%	-12.3%	i	-1.4%	-0.9%	·	·	·	·
O=C(NCCc1ccccn1)C1CC12CCN(C(=O)c1ccc(F)cc1Cl)CC2 (stereo not given)	·	·	i	·	·	·	·	·	·
Cc1ccc(S(=O)(=O)N/N=C/c2cccc([N+](=O)[O-])c2)cc1	-35.7%	-13.3%	i	-12.6%	8.2%	·	·	·	·
CC(C)(C)N=Cc1c(O)ccc2oc3c(c12)CCCC3	10.0%	-8.8%	i	7.6%	-20.6%	·	·	·	·
SMILES	HepG2 tox-1	Apoferritin bind	S2 tox	TGFb inhibitor	ATXN2 expr inh	TGFb confirm	HepG2 tox-2	TGFb CCL64 inh	COP TGFb inh
C[N+](C)(C)c1ccc(/C=C2\C=Cc3ccccc32)cc1	-30.5%	·	·	11.4%	·	·	·	·	·
CC(C)C[C@@H](CN1CCCC1CN1C(=S)NC[C@@H]1Cc1ccc(O)cc1)N1C[C@H](Cc2ccc(O)cc2)N(CC2CCCCC2)C1=S (stereo not given in full)	-99.5%	·	?	10µM*	?	8.2µM*	?	?	?
CCn1c(C)nc2cc(C(=O)N/N=C/c3ccc(O)c(O)c3O)ccc21	-15.8%	-23.6%	i	-13.9%	-22.7%[11.3 µM]	·	·	·	·
C[C@]12c3[nH]c4cc(-c5ccco5)ccc4c3CCN1C(=O)[C@@H](CC(=O)NCc1cccc(C(F)(F)F)c1)C[C@@H]2C(=O)N1CCCCC1	-28.3%	·	?	7.94µM*	?	16.4µM*	?	?	54.9%
COc1ccccc1Cc1c(-c2ccco2)nc2ccc(C)cn12	-17.3%	·	?	10µM*	-18.6%	16.4µM*	?	?	49.3%
Cc1ccc(S(=O)(=O)N2CCN(CCc3ccccc3)CC2)c(C)c1	-9.6%	1.3%	i	?	-10.3%	23.1µM*	?	?	7.5%
